Results published in PubChem BioAssay (NCATS).
Inconclusive results are not listed. Values without a mark were called inactive. Activity calls are given as the source filed them. The call rests on the fitted dose curve; in most records, active means well fitted inhibition curve with a large enough effect; inconclusive means small, poorly fitted or top-dose-only effect; inactive means flat fitted curve, though single readings scatter.

Assays:
Experiment in all cases: Cytotoxic Profiling of Annotated Libraries Using Quantitative High-Throughput Screening (AID 1296008); further: nearly all actives have a fitted effect of over 60% in size
Settings in all cases: Five cell lines viability, CellTiter-Glo ATP luminescence, 48-72 h; max response: hits give low values
[1] = tested on: CRL-7250
Outline: (§1)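 Cells exposed to compounds for 48 or 72 hr at 37 degrees Celsius. Viability read as ATP-coupled luminescence with CellTiter-Glo after 10 min at room temperature.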

[2] = tested on: HEK293
Outline: as §1

[3] = tested on: KB-3-1
Outline: as §1
On the % scale 0 is the no-effect control and ±100 the full control effect; potency means the concentration at half of the fitted maximal effect.

## O=S(=O)(Nc1ccccn1)c1ccc(N=Cc2c(O)[nH]c3ccc4ncsc4c23)cc1
[1]
  outcome: inactive
[2]
  max response: -3.48%
[3]
  max response: -4.18%

## OC[C@H]1O[C@@H](Oc2cc(O)c3c(c2)O[C@@H](c2ccc(O)cc2)[C@H](O)C3)[C@H](O)[C@@H](O)[C@@H]1O
[1]
  max response: -1.22%
[2]
  max response: -5.13%
[3]
  outcome: inactive

## Cc1c(NC(=O)c2cc(C(N)=O)nc3cc(F)ccc23)c(C(F)(F)F)nn1Cc1ccc(C#N)cc1
[1]
  max response: -21.4%
[2]
  Potency: 0.0862 µM (active)
[3]
  max response: 4.52%

## CC1CCN(C(=O)CC#N)CC1N(C)c1ncnc2[nH]ccc12 (configuration not stated)
[1]
  max response: 0.271%
[2]
  outcome: inactive
[3]
  outcome: inactive

## CC[C@@](C)(Nc1ccnc(-c2c[nH]c3ncccc23)n1)C(=O)NCC(F)(F)F
[1]
  outcome: inactive
[2]
  max response: -4.43%
[3]
  outcome: inactive

## Cn1c(=O)cc(N2CCCC(N)C2)n(Cc2cc(F)ccc2C#N)c1=O (configuration not stated)
[1]
  max response: 3.15%
[2]
  max response: -7.1%
[3]
  max response: -0.0728%

## CNC(=O)c1ccccc1Nc1nc(Nc2ccc3c(c2OC)CCCC(N2CCN(CCO)CC2)C3)ncc1Cl (configuration not stated)
[1]
  Potency: 7.31 µM (active)
[2]
  Potency: 5.17 µM (active)
[3]
  Potency: 10.3 µM (active)

## CC(=O)N[C@@H](C(=O)O[C@H]1CCC(C)(C)[C@@H]2CCC3=C(COC3=O)[C@@]12C)C(C)C
[1]
  max response: -2.03%
[2]
  max response: 1.75%
[3]
  max response: -11.9%

## C=C(C)C1CCC2(C(=O)O[C@@H]3O[C@H](CO[C@@H]4O[C@H](CO)[C@@H](O)[C@H](O)[C@H]4O)[C@@H](O)[C@H](O[C@@H]4O[C@@H](C)[C@H](O)[C@@H](O)[C@H]4O)[C@H]3O)CCC3(C(=O)O)C(CCC4C5(C)CCC(O)C(C)(C)C5CCC43C)C12 (some centres not stated)
[1]
  outcome: inactive
[2]
  outcome: inactive
[3]
  outcome: inactive
